According to PubChem BioAssay AID778 (Sanford-Burnham Center for Chemical Genomics, 2007):
In all, about 96,000 compounds went through this assay and about 20,000 (21%) were called active. A selection follows. Values without a mark were called inactive.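 How the source made its calls: active means CYP2C19 inhibition above a set limit at 5 µM in the primary screen (cut at about 50% in these data); inactive means the rest.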

What follows are compounds tested against Cytochrome P450 2C19 (Homo sapiens) (UniProt P33261) (assay: blockers of cytochrome P450 2C19 activity – biochemical, luminescence, ADME assay, primary screen (AID 778;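 further: plate controls were negative control wells for no effect and 2.5 mM tranylcypromine positive control for full effect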)). Conditions: CYP2C19 Supersomes, luciferin-H EGE luminescence, 30 min; at 5 µM; stronger effect = higher value.
Cytochrome P450 2C19 (Homo sapiens), sequence (P33261 whole entry, looked up): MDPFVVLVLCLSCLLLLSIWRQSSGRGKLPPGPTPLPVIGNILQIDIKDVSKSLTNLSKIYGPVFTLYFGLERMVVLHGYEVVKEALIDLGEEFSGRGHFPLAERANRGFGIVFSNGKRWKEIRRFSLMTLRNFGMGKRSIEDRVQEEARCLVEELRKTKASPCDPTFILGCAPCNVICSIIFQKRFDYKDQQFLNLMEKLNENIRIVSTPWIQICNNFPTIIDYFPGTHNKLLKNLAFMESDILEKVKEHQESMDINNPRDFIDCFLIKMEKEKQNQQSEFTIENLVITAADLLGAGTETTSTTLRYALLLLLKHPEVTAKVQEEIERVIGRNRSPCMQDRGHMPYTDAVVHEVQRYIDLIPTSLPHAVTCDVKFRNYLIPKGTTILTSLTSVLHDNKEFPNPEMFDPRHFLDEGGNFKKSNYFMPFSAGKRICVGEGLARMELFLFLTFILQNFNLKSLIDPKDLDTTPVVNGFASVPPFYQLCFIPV

Structure (SMILES) | inhibition
CN1CCN(C(=O)Cn2c(C(F)(F)F)nc3ccccc32)CC1 | -11.1%
CCn1c(=O)cc(OCC(=O)NCCCN2CCN(c3cccc(Cl)c3)CC2)c2ccccc21 | 26.7%
CS(=O)(=O)N(CC(O)Cn1c2ccccc2c2ccccc21)c1cccc2ccccc12 (stereo unspecified) | 77% (active)
CCCC(=O)N1c2ccc(-c3csc(N)n3)cc2CC1C (stereo unspecified) | 4.4%
CCCCOc1ccc(C(=O)NCc2ccncc2)cc1 | 76.1% (active)
Cc1ccc(-c2nc(CS(=O)CC(=O)N3CCN(c4ncccn4)CC3)c(C)o2)cc1 (stereo unspecified) | 24.1%
CSc1ccc(CCNC(=O)C2CCN(c3nnc(-n4cccc4)s3)CC2)cc1 | 28.8%
Cc1cc(C)cc(NC(=O)C2CCN(c3nc(C)cc(C)n3)CC2)c1 | -2.3%
O=C(C1CC1)N1CCN=C1SCc1ccc(Cl)cc1 | 98.5% (active)
C=C(C)COc1ccc(-c2n[nH]c(C)c2-c2ccccc2)c(O)c1 | 33.7%
COc1ccc(N(C(=O)c2cccnc2)S(=O)(=O)c2ccc3c(c2)n(C)c(=O)n3C)cc1 | 57.8% (active)
CCn1cc(C(=O)N2CCN(Cc3ccc4c(c3)OCO4)CC2)c2cc(OC)c(OC)cc2c1=O | 29.5%
COC(=O)c1cn(CC(=O)NCc2cccs2)c2ccccc12 | 71.1% (active)
COc1ccc2[nH]c(C)c(CCN(Cc3cccs3)C(=S)Nc3ccccc3OC)c2c1 | 25.1%
CCC(c1nnnn1Cc1ccco1)N(CCc1ccccc1)Cc1cc2cccc(C)c2[nH]c1=O (stereo unspecified) | 38.3%
O=C(Nc1ccc(Br)cc1)C1CCC(=O)N1Cc1ccccc1Cl (stereo unspecified) | 96.4% (active)
CCN=C1SC(CC(=O)Nc2ccc(C)cc2)C(=O)N1CC (stereo unspecified) | 38.5%
CCc1ccccc1NC(=O)CN(C)S(=O)(=O)c1ccc2c(c1)c(=O)n(C)c(=O)n2C | 7.1%
O=C1CCC(C(=O)Nc2ccc(OC(F)F)cc2)N1 (stereo unspecified) | 0%
Cc1cccn2c(=O)c(/C=C3\SC(=S)N(CC(C)C)C3=O)c(NCCCOC(C)C)nc12 | 14.7%
CCC1(C)N(O)C(C)(C)C(c2ccc(OC)cc2)=[N+]1[O-] (stereo unspecified) | -7.3%

Structure (SMILES) | inhibition
Cc1cc(NC(=O)CS(=O)(=O)c2cn(C)c3ccccc23)no1 | 27.3%
COCCNc1nc(-n2nc(C)cc2C)nc2sc3c(c12)CCCC3 | -16.1%
Cn1c(=O)[nH]c(=O)c2c1nc(Br)n2CCCCSc1nc2ccccc2o1 | 38.5%
CSCCC(NC(=O)c1ccc(=O)n(C)n1)c1nc2ccccc2[nH]1 (stereo unspecified) | 8.7%
Cc1ccc(C)c(NC(=O)C2CC(=O)N(C(C)C)C2)c1 (stereo unspecified) | -10.6%
O=C(Nc1ccccc1)c1nnsc1S(=O)(=O)c1ccc(Cl)cc1 | 19.5%
Cc1nc2cc(NC(=O)CSc3nc4c(C)cccc4cc3C#N)ccc2s1 | 6.7%
Clc1ccccc1-c1cc(COc2ccc3ccccc3c2)no1 | 3.1%
Cc1cccc(NC(=O)c2cc(N3C(=O)CCC3=O)ccc2Cl)n1 | 14.7%
CCc1ccc(NC(=O)CSc2nnc(-c3cnccn3)n2Cc2ccco2)cc1 | 21.4%
CC1OC2C(OC1C)N(S(C)(=O)=O)CCN2S(C)(=O)=O (stereo unspecified) | -4.8%
CS(=O)(=O)N1CCCC(C(=O)N2CCOCC2)C1 (stereo unspecified) | -12.2%
CC(C)C(NC(=O)c1cccc(S(=O)(=O)N2CCOCC2)c1)C(=O)NCCc1ccccn1 (stereo unspecified) | -13.9%
Cc1ccc(-n2nc(-c3ccco3)cc2C(=O)NCc2cccnc2)cc1 | 16.2%
O=C(c1ccc(-n2cnnn2)cc1)N1CCN(C(c2ccccc2)c2ccccc2)CC1 | 71.6% (active)
O=C(NCC1CCCO1)c1ccc2ccccc2n1 (stereo unspecified) | -2.7%
Cc1cc(C)cc(OCC(=O)NNC(=O)c2cc3ccccc3oc2=O)c1 | 5.4%
CCOc1ccc(S(=O)(=O)N2CCCCCC2)c2ccccc12 | 32.3%
COc1ccc(N2CCN(C(=O)CSc3ncnc4c3cnn4-c3ccc(OC)cc3)CC2)cc1 | 5.1%
Cc1onc(-c2ccccc2Cl)c1C(=O)OCC(=O)c1ccccc1 | 58.1% (active)
CSc1ccc(S(=O)(=O)Nc2cccc(F)c2)cc1 | 99.4% (active)

Structure (SMILES) | inhibition
Cc1cc(C)c2c3c(sc2n1)C(c1ccccc1)C(C#N)=C(N)O3 (stereo unspecified) | -7.9%
CC12C(=O)N(n3cnnc3)C(=O)C1C1C=CC2C1 (stereo unspecified) | -13.7%
Cc1ccc(S/C(=N\S(=O)(=O)c2ccc(Cl)cc2)c2ccccc2)cc1 | 24.1%
O=C1NC(Nc2nc3ccccc3s2)(C(F)(F)F)C(=O)N1C1CCCCC1 (stereo unspecified) | 68.9% (active)
O=C1c2cccnc2C(=O)N1Cc1cccs1 | 21.3%
CCCCOC(=O)c1ccc(N2C(=O)CC(N3CCN(C/C=C/c4ccccc4)CC3)C2=O)cc1 (stereo unspecified) | 86.2% (active)
Cc1ccc(C(=O)OC2=CC(=O)CC(C)(C)C2)cc1 | 36.6%
CCn1cc(C(=O)NCC2CCCO2)c(=O)c2cc(S(=O)(=O)N3CCCCC3)ccc21 (stereo unspecified) | 13.6%
CCN(CC)C(=O)CSc1nnc(-c2cccc(OC)c2)o1 | 26.3%
O=C(CNS(=O)(=O)c1ccc(Br)s1)NCc1ccc2c(c1)OCO2 | 63.1% (active)
CCOC(=O)C1=C(C)NC2=C(C(=O)CC(C)(C)C2)C1c1ccsc1 (stereo unspecified) | 50.4% (active)
COC(=O)c1ccccc1Sc1c(/C=N/OCc2ccc(Cl)cc2)c(C(F)(F)F)nn1C | 72.6% (active)
O=C(COC(=O)c1ccccc1SCC(=O)NC1CCCCC1)NC1CCCCC1 | 12.2%
CSc1nnc(CNC(=O)c2ccccc2)n1-c1ccc(F)cc1 | -4.4%
CN1C(=O)c2ccccc2C(C(=O)NCCCN2CCCC2)C1c1c[nH]c2ccccc12 (stereo unspecified) | -6.7%
CCN1CCCC1CNc1ncnc2c1[nH]c1ccc(F)cc12 (stereo unspecified) | 14.6%
CCn1c(/C=C/c2ccc([N+](=O)[O-])o2)nc2ccccc2c1=O | -3.3%
O=C(NCCCN1CCCCC1)c1ccc2c(c1)NC(=O)C(N1CCOCC1)S2 (stereo unspecified) | -20.4%
Cc1cccc(C)c1NC(=O)N1CC=C(n2c(=O)[nH]c3ccccc32)CC1 | -0.4%
